Screening data as filed in PubChem BioAssay.
In the library only some 7.3% were active in any assay of this set; here they are far more common.
HCMV inh: human cytomegalovirus inhibition; activity change, negative = inhibition, % at 57.5 µM; actives 4.5% (n = 410,000); HFF cells, HCMV-luciferase reporter, 72 h; hits give low values; AID 1259415; in the data active = activity change below about -60%; inconclusive = no clear call, values can overlap the other calls; inactive = above about -39%
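Cell-based, HFFs, 1000 cells/well, 16 h 37C; cpds in DMSO + HCMV-luc, MOI 1 PFU/cell; 72 h 37C; OneGlo luminescence after 5 min RT; norm. to buffer vs Salinomycin 10uM.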
VACV Venus inh: inhibitors of vaccinia virus (Venus reporter); actives 0.46% (n = 330,000); Vaccinia virus Venus reporter expression, fluorescence; Potency, µM (highest dose often 36.5 µM), hits mostly inhibitors; AID 720580; calls by dose curve; tested in A549 cells; note: nearly all actives have a fitted effect of over 30% in size
FMDV antiviral: antivirals against foot and mouth disease virus. FMDV antiviral cell-based qHTS. actives 1.2% (n = 410,000). AID 1159524. Potency, µM (doses to about 57.9 µM), actives largely listed as inhibitors; calls by dose curve; tested in HEK293T cells; note: read-out not given here; nearly all actives have a fitted effect of over 45% in size
HCV inh: inhibitors of hepatitis C virus infection. Huh7.5.1 HCVcc-Cre infection, luciferase reporter, 44 h. Potency, µM (highest dose often 41.8 µM), most hits filed as inhibitors. actives 3.4% (n = 340,000). AID 651820; active = well fitted inhibition curve with a large enough effect; inconclusive = small, poorly fitted or top-dose-only effect, or another doubt; inactive = no such curve, though single readings can be large or run the other way
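HCVcc-Cre virus at an moi near 0.5 was added right after compound to cells cultured 4 h from seeding (1,000 cells/well). Luciferase activity was determined 44 h later, 15 min after substrate addition at RT.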
Vaccinia mCherry: inhibitors of vaccinia virus infection (mCherry reporter signal). actives 0.63% (n = 310,000). Potency, µM (top dose mostly 36.5 µM), actives largely listed as inhibitors. Vaccinia virus mCherry reporter infection, fluorescence; calls by dose curve; tested in A549 cells; note: nearly all actives have a fitted effect of over 35% in size
A number is an active result; 0 = inactive; ? = inconclusive; - = no result shown; + = active, no number.

SMILES	HCMV inh	VACV Venus inh	FMDV antiviral	HCV inh	Vaccinia mCherry
Cc1oc(-c2ccccc2NC(=O)c2ccccn2)nc1CNC(=O)c1ccc(Oc2ccccc2)o1	-	0	0	-	0
CC(=O)c1ccc(NC(=O)c2sc3nc4c(cc3c2N)N2CCC4CC2)cc1	0	0	?	-	0
CCOC(=O)/C=C/[C@@H](CCCCOCc1ccccc1)NC(=O)C(F)(F)F	0	-	-	-	-
Cc1ccc(/C=N/NC(=O)c2ccc3nc[nH]c3c2)o1	-60	0	0	0	0
COc1ccc(S(=O)(=O)N2CCN(C(=O)CCNC(=O)c3ccccc3Cl)CC2)cc1	-98	0	0	0	0
O=C(Nc1ccc(F)cc1)c1ccc(CN2CCc3ccccc3C2)cc1	0	-	?	5.6µM	-
COc1cc2ccc(C(C)=NNC(N)=S)cc2cc1OC	0	?	0	-	6.3µM
CC1C(=O)N(Cc2cn(CC3CCCCC3)nn2)CCS(=O)(=O)N1Cc1ccc(-c2ccc(Cl)c(Cl)c2)cc1 (configuration not stated)	0	0	?	-	0
CC1(C)CC(=O)C=C(C(=O)NC2CCCc3c2cnn3-c2cc(F)cc(F)c2)O1 (configuration not stated)	0	0	0	0	0
O=S(=O)(c1ccc2oc3ccccc3c2c1)N1CCCC1	0	0	0	0	0
O=C(NC1CCCC1)C1CCN(C(=O)NCc2ccccc2)CC1	-63	-	0	0	-
S=C(N/N=C/c1ccc2ncccc2c1)Nc1cccnc1	-71	-	14µM	0	-
COc1ccc(NC(=O)CN(C)C(=O)/C=C/c2ccc(S(=O)(=O)N3CCCCCC3)cc2)cc1	-77	0	0	?	0
CSc1nc2sc3c(c2c(=O)n1-c1ccc(F)c(Cl)c1)CCN(C(C)=O)C3	0	0	0	-	0
COC(=O)c1ccc(COc2ccccc2/C=C(\C#N)C(=O)Nc2c(C)cccc2C)cc1	0	0	11µM	?	0
Cc1ccc(C(=O)NC(=C(Cl)Cl)S(=O)(=O)c2ccc(Cl)cc2)cc1	0	-	?	?	-
COCc1c(C(=O)N2CCC(N3CCCCC3)CC2)cnn1-c1ncc(C)c(-c2cccs2)n1	-	0	0	-	0
O=C(/C=C\c1ccc2c(c1)OCO2)NC1CC(=O)N(c2ccc(Cl)cc2)C1 (configuration not stated)	?	0	0	-	0
Cc1ccc(CN2CCC(CNc3ncnc4onc(-c5ccc(F)cc5)c34)CC2)cc1	0	0	0	-	0
C[C@H](CO)N1C[C@H](C)[C@@H](CN(C)S(=O)(=O)c2ccccc2)Oc2ccc(NC(=O)Nc3ccccc3)cc2C1=O	-73.5	10µM	0	0	?
O=C(Nc1ccccc1C(=O)Nc1nnc(C(F)(F)F)s1)c1ccccc1Cl	-103	0	?	11µM	?
COc1ccc(NC(=O)CSc2c3c(nc4cc(Cl)ccc24)CCCC3)cc1OC	0	0	?	?	0
Cc1nnsc1SCC(=O)O	-99	0	0	0	0
Cc1ccc(NC(=O)c2ccccc2F)cc1S(=O)(=O)N1CCCCCC1	?	0	?	?	0
CC(C)n1cc(NC(=O)COc2ccccc2Cl)cn1	-61.4	0	0	0	0
SMILES	HCMV inh	VACV Venus inh	FMDV antiviral	HCV inh	Vaccinia mCherry
O=C(O)c1cc(-c2cccs2)nn1-c1cccc(Cl)c1	0	0	0	0	0
CC1C(=O)N(Cc2cn(CC3CCCCC3)nn2)CCS(=O)(=O)N1Cc1ccc(-c2ccc(Cl)cc2)cc1 (configuration not stated)	-	11µM	?	-	?
O=C(c1c[nH]c(C(=O)C(Cl)(Cl)Cl)c1)c1c(F)cccc1F	-80	0	0	0	0
CCCCNC(=O)c1nc(C2CCN(S(=O)(=O)c3ccc(C(F)(F)F)cc3)CC2)oc1-c1ccccc1	0	0	0	-	0
NC(=S)NN=C1CCC(C2CCCCC2)CC1 (configuration not stated)	-79.5	0	0	?	0
COc1ccccc1C(=O)NCc1nc2cccnc2n1Cc1ccc(F)cc1	0	0	0	-	0
COc1cccc(-c2nc(SCC(=O)NCC3CCCO3)c(-c3ccc(Cl)cc3)[nH]2)c1 (configuration not stated)	0	0	0	-	0
O=C(CN1CCN(Cc2ccc(F)cc2)C1=O)NCc1ccccc1	0	0	0	-	0
COc1ccc(NC(=O)c2cccc(S(=O)(=O)N3CCCCCC3)c2)cc1	-88	0	0	?	0
COc1cc(C(=O)NCc2nc3cccnc3n2Cc2ccc(C)cc2)cc(OC)c1OC	0	0	0	-	0
Cn1c(/C=C/c2ccc([N+](=O)[O-])o2)nc2ccccc2c1=O	-	?	25µM	2µM	4.5µM
O=C(Nc1ccccc1Br)c1cnn2c1NC(=C1CC1)C=C2C(F)F	-	0	-	-	0
Cc1cnc(SCCN2CCOCC2)nc1C1CCCN(C(=O)c2cccc3c(C)c(C)[nH]c23)C1 (configuration not stated)	-	0	0	-	0
O=C(Nc1cccc(-c2csc(Nc3cccc(C(F)(F)F)c3)n2)c1)c1cc([N+](=O)[O-])cc(C(F)(F)F)c1	0	0	40µM	?	?
CC(C)(C)OC(=O)N1CCC(C(=O)Nc2cccc(C(=O)NCCCc3ccccc3)c2)CC1	0	0	?	4µM	0
O=S(=O)(c1ccc(-n2cnnn2)cc1)N1CCN(c2cccc(C(F)(F)F)c2)CC1	0	0	0	-	0
O=C(NCc1ccccc1)Nc1cccn(Cc2ccccc2F)c1=O	0	0	0	0	0
CCCCCCCCCC[N+](C)(C)CC/C=C1/c2ccccc2Sc2ccc(Cl)cc21	-	11µM	?	?	?
Cc1cc(C)n(CC(=O)NNC(=O)CCCOc2ccc(Cl)c(C)c2)n1	0	0	0	0	0
CCN(CC)C(=O)CSc1nc2cc3c(cc2c(=O)n1CCCC(=O)NCCc1ccc(OC)c(OC)c1)OCO3	-67	0	0	0	0
C=CCN1C(=O)c2ccc(C(=O)N3CCC(C(N)=O)CC3)cc2C1=O	-86	-	0	0	-
O=C(NC1CC1)c1cccc(Nc2ccc(-c3ccc4c(c3)OCCO4)nn2)c1	0	-	?	10µM	-
CCOC(=O)C1CCN(C(=O)COc2ccc(N(C)S(=O)(=O)c3cccs3)cc2)CC1	0	0	?	0	-
COc1ccc(NC(=O)CCc2nc3c(C)nn(-c4ccc(C)cc4)c3n(C)c2=O)c(OC)c1	0	0	0	-	0
Cc1ccc(-c2nnc(N3CCN(C(=O)COc4ccccc4)CC3)c3ccccc23)cc1	?	-	?	13µM	-
CCc1ccc(NC(=O)C2CCN(S(=O)(=O)c3ccc4[nH]c5c(c4c3)CCCCC5)CC2)cc1	+	0	0	-	0
Cc1ccc(S(=O)(=O)N2CCN(Cc3ccc4c(c3)OCO4)CC2)cc1	0	0	0	-	0
C=CCNC(=S)/N=c1/ccccn1CC	-98.0	0	0	0	0
Cc1ccc(/C=C(\C#N)C(=O)Nc2ccc(Br)cc2)o1	0	0	0	-	0
